For assay [1], the target named is Aldehyde dehydrogenase, mitochondrial (Homo sapiens) (UniProt P05091). Nature of the assay: qHTS for Inhibitors of the Aldehyde Dehydrogenase Family (ALDH2) Primary screen (AID 2061308; further: nearly all actives have a fitted effect of over 55% in size). (In general: In qHTS, concentration-response curves come from the screen itself.)
The target in assay [2] is Retinaldehyde dehydrogenase 3 (Homo sapiens) (UniProt P47895). Nature of the assay: qHTS for Inhibitors of the Aldehyde Dehydrogenase Family (ALDH1A3) Primary screen (AID 2061315).

SMILES strings stand for the structures. Results filed as inconclusive are left out. Entries that show only a call come without a potency. The source made the active and inactive calls. The call rests on the fitted dose curve; in most records, active means well fitted curve in the direction sought with a large enough effect; inconclusive means small, poorly fitted or top-dose-only effect, or another doubt; inactive means no such curve, though single readings can be large; an effect the other way counts as inactive or inconclusive.

Turning to `Cc1cc(NS(=O)(=O)c2cc3c(cc2F)NC(=O)CC3)ccc1F`, the Potency result in assay [1] and in assay [2] was “inactive” in each case.

Consider `COc1ccc(C2Nc3ccccc3C(=O)N2Cc2cccc(Cl)c2)cc1COc1ccc(NC(C)=O)cc1` (stereo not drawn), for which the Potency entry in assay [1] and in assay [2] was “inactive” throughout.

In the case of `O=S(=O)(NC1CCN(S(=O)(=O)c2ccc3c(c2)OCCO3)C1)c1c(F)cccc1F` (stereo not drawn), the Potency entry in assay [1] and in assay [2] was “inactive” each time.

In the case of `O=C(Nc1ccc(-c2ccccc2)cc1)Nc1nnc(-c2ccncc2)s1`, the Potency result in assay [1] and in assay [2] was “inactive” in each case.

Take `COCCN(CCOC)c1nc(C)nc2c1nc(-c1ccccc1)n2CC1CCN(C)CC1`: the Potency result in assay [1] and in assay [2] was “inactive” in each case.

`CCOC(=O)c1ccoc1-c1ccc2ncnc(NCCc3cnc[nH]3)c2c1`: the Potency result in assay [1] and in assay [2] was “inactive” throughout.

`CN(c1ccc(NC(=O)Nc2ccccc2)cc1)S(=O)(=O)c1cnn(-c2ccc(F)cc2)c1`: the Potency result in assay [1] and in assay [2] was “inactive” in each case.

Consider `Cc1ccc(NS(=O)(=O)c2cc3c(cc2N[C@@H](C)CO)NC(=O)CC3)cc1C`, for which the Potency entry in assay [1] and in assay [2] was “inactive” throughout.

As to `Cc1ccc(-c2cc(C(=O)Nc3cccc4ccccc34)c3ccccc3n2)cc1C`, the Potency result in assay [1] and in assay [2] was “inactive” in each case.

Turning to `O=C(COc1ccc(F)cc1)NCCc1nc2ccccc2[nH]1`, the Potency result in assay [1] and in assay [2] was “inactive” each time.

As to `Cc1ccc(S(=O)(=O)Nc2cnccc2C(=O)Nc2nc(-c3cc4ccccc4o3)cs2)cc1`, the Potency entry in assay [1] and in assay [2] was “inactive” in each case.

For `c1cncc(-c2ccc(CNc3nc(-n4ccnc4)nc4ccccc34)cc2)c1`, the Potency entry in assay [1] and in assay [2] was “inactive” each time.

`CC1=CC(=O)C2C(C)(C)CCCC2(C)C12CCC1(COC(=O)C1)O2` (stereo not drawn): the Potency result in assay [1] and in assay [2] was “inactive” throughout.

Take `COc1cc(-c2ncn(/C=C\C(=O)OC(C)C)n2)cc(C(F)(F)F)c1`: the Potency result in assay [1] and in assay [2] was “inactive” in each case.

(Values after PubChem BioAssay (NCATS).)
